# PubChem BioAssay (Tox21)
# Where “and” joins values, the source holds several entries; their conditions need not be identical. Equal values may be shown once. Records with an inconclusive call do not appear. Entries that show only a call come without a potency. The source holds several records for some structures; these can differ, active in one and inactive in another. Calls of active or inactive are those of the source. Unless noted, calls follow the shape of the full dose curve.
# Assays:
# [1] = Nuclear factor erythroid 2-related factor 2/antioxidant responsive element (Nrf2/ARE) small molecule agonists: qHTS cell viability counter screen in human keratinocytes (AID 1919968; active = well fitted curve in the direction sought with a large enough effect in the repeat runs; an effect the other way counts as inactive or inconclusive; also: nearly all actives have a fitted effect of over 55% in size; also: potency is read from the fitted curve at half-maximal effect)
# Outline: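 Cells of the KeratinoSens line were plated at 1,500 per well and left for 5 h before compound transfer from DMSO stocks. After a 23 h incubation (37 C, 5% CO2), CellTiter-Fluor was added. Signal was taken as fluorescence intensity 1 h later.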
# [2] = target: KiSS-1 receptor (Homo sapiens) (UniProt Q969F8); assay: Human kisspeptin (KISS1R) small molecule agonists, calcium flux assay in KISS1R-HEK293 cells (AID 1920064; active = well fitted curve in the direction sought with a large enough effect in the repeat runs; an effect the other way counts as inactive or inconclusive)
# Outline: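 Cell line: HEK293, stable human KISS1R. Dye loading 1 h at 37 C after 18 h culture. Read: kinetic fluorescence, 480/540 nm, 3 min at 1 s intervals.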
# [3] = G protein-coupled receptor (GPCR) small molecule agonists, calcium flux assay: HEK293 wild type cell line counter screen (AID 1920065)
# Outline: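 Tox21 10K compounds, 15 concentrations each in triplicate, pin-transferred in DMSO onto dye-loaded cells; kinetic read at 480/540 nm for 3 min, 1 s intervals.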
# [4] = p53 small molecule agonists, cell-based qHTS assay with human liver microsomes (AID 1963577);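 also: p53 response element beta-lactamase reporter cells with liver microsomes plus NADPH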
# Outline: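 Metabolically competent format: test substances, human liver microsomes and NADPH (both 0.5 mg/mL final) incubated with p53RE-bla cells 16 h at 37 C. Beta-lactamase reporter signal then quantified by fluorescence.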
# [5] = p53 small molecule agonists, cell-based qHTS assay with rat liver microsomes (AID 1963578)
# Outline: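 Each plate received p53RE-bla cells, then compound, then rat liver microsomes and NADPH (both 0.5 mg/mL final). Plates were held 16 h at 37 C, and beta-lactamase activity was detected with LiveBLAzer over 2 h.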
# [6] = p53 small molecule agonists, cell-based qHTS assay with human liver microsomes: qHTS cell viability counter screen (AID 1963579); also: nearly all actives have a fitted effect of over 45% in size
# Outline: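 Tox21 library compounds, delivered from DMSO stocks, were tested on p53RE-bla cells together with 0.5 mg/mL human liver microsomes and 0.5 mg/mL NADPH (final) over 16 h at 37 C; CellTiter-Glo luminescence served as the cytotoxicity measure.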
# [7] = p53 small molecule agonists, cell-based qHTS assay with rat liver microsomes: qHTS cell viability counter screen (AID 1963580); also: nearly all actives have a fitted effect of over 45% in size; also: potency is read from the fitted curve at half-maximal effect
# Outline: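 Cytotoxicity counter screen: intracellular ATP measured by CellTiter-Glo luminescence in the same wells as the beta-lactamase reporter read, on HCT-116 p53RE-bla cells exposed 16 h at 37 C to compounds with rat liver microsomes and NADPH, each 0.5 mg/mL final.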
# [8] = p53 small molecule agonists, cell-based qHTS assay: qHTS cell viability counter screen (AID 1963581); also: nearly all actives have a fitted effect of over 45% in size; also: potency is read from the fitted curve at half-maximal effect
# Outline: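 ATP content measured by luminescence in HCT-116 p53RE-bla cells treated 16 h at 37 C, same wells as the reporter screen.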
# [9] = p53 small molecule agonists, cell-based qHTS assay (AID 1963582; active = well fitted activation curve with a large enough effect in the signal ratio in the repeat runs, not every such curve was filed as active; the % refers to the signal ratio)
# Outline: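 16 h compound exposure (37 C) of p53 response element–bla cells, preceded by 5 h recovery at 37 C/5% CO2; read-out via LiveBLAzer B/G FRET substrate, 2 h RT, fluorescence intensity.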
# [10] = cAMP Responsive Elements (CRE) small molecule agonists, cell-based qHTS assay (AID 1963590)
# Outline: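 HEK 293T cells stably bearing CRE-bla were plated at 2,000 cells per well and rested 18 h. Compounds, positive controls or DMSO were added for 3 h at 37 C. LiveBLAzer B/G substrate was then loaded for 2 h at room temperature.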
# [11] = cAMP Responsive Elements (CRE) small molecule antagonists, cell-based qHTS assay (AID 1963591; active = well fitted inhibition curve with a large enough effect in the signal ratio in the repeat runs, not every such curve was filed as active; the % refers to the signal ratio)
# Outline: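 First, CRE-bla HEK293T cells settled 18 h at 37 C. Next, compound and 0.25 uM final NKH477 were applied for 3 h. Last, LiveBLAzer B/G substrate was loaded for 2 h at room temperature.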
# [12] = target: Beta-2 adrenergic receptor (Homo sapiens) (UniProt P07550); assay: Adrenergic beta2 receptor (ADRB2) small molecule antagonists, cell-based qHTS assay (AID 1963592); also: nearly all actives have a fitted effect of over 50% in size; also: potency is read from the fitted curve at half-maximal effect
# Outline: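 Assay format: CHO-ADRB2 cells, 18-20hr seeding at 37C/5% CO2, then compound plus 1nM isoproterenol agonist mix for 0.5hr RT. Homogeneous time-resolved fluorescence cAMP detection after 1hr, expressed as 665/615 nm ratio.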
# [13] = target: D(2) dopamine receptor (Homo sapiens) (UniProt P14416); assay: Dopamine D2 receptor (DRD2) small molecule agonists, cell-based qHTS assay (AID 1963594); also: nearly all actives have a fitted effect of over 35% in size
# Outline: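 HEK293 cells stably expressing human DRD2, pre-treated with PDE inhibitor Ro20-1724 (0.1 mM final) and compound 10 min at room temperature, then stimulated with NKH477 (200nM […]) for 30 min. cAMP read by HTRF (665/620 nm).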
# [14] = target: D(2) dopamine receptor (Homo sapiens) (UniProt P14416); assay: Dopamine D2 receptor (DRD2) small molecule antagonists, cell-based qHTS assay (AID 1963595; active = well fitted inhibition curve with a large enough effect in the signal ratio in the repeat runs, with a control signal flat; the % refers to the signal ratio; also: potency is read from the fitted curve at half-maximal effect)
# Outline: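 In this cell-based antagonist screen, compounds act for 10 min at room temperature before a 30 min challenge with 12 nM quinpirole and 200 nM NKH477. cAMP is quantified by HTRF competition in DRD2-HEK293 cells containing 0.1 mM Ro20-1724.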
# [15] = target: Beta-2 adrenergic receptor (Homo sapiens) (UniProt P07550); assay: Adrenergic beta2 receptor (ADRB2) small molecule agonists, cell-based qHTS assay (AID 1963593);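 also: CHO cells stably overexpressing human ADRB2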
# Outline: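 CHO cells stably over-expressing ADRB2 were plated overnight at 37C, then dosed with compounds plus a stimulation mix containing 100uM IBMX and 25uM Ro-20-1724 for 0.5hr at room temperature. cAMP was measured by HTRF competition, 1hr.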
# [16] = target: 5-hydroxytryptamine receptor 2A (Homo sapiens) (UniProt P28223); assay: 5-hydroxytryptamine receptor 2A (HTR2A) small molecule antagonists, cell-based qHTS assay (AID 1963586); also: nearly all actives have a fitted effect of over 45% in size
# Outline: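 CHO cells stably expressing human HTR2A were plated for 18 h at 37 C, then loaded with calcium dye for 1 h. Compounds were preincubated 5 min at room temperature before DOI (4 nM solution) was added. Kinetic fluorescence was read for 3 min.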
# [17] = target: Muscarinic acetylcholine receptor M1 (Homo sapiens) (UniProt P11229); assay: Cholinergic receptor muscarinic 1 (CHRM1) small molecule antagonists, cell-based qHTS assay (AID 1963588); also: nearly all actives have a fitted effect of over 40% in size
# Outline: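 Compounds were tested at 15 concentrations in three independent runs. Dye-loaded CHRM1-CHO cells were exposed 5 min at room temperature before stimulation by acetylcholine added at 50nM. Intracellular calcium was read kinetically on FDSS for 3 min.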
# [18] = target: Muscarinic acetylcholine receptor M1 (Homo sapiens) (UniProt P11229); assay: Cholinergic receptor muscarinic 1 (CHRM1) small molecule agonists, cell-based qHTS assay (AID 1963589); also: nearly all actives have a fitted effect of over 35% in size
# Outline: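 Homogeneous fluorescence calcium flux, agonist mode. Human M1-expressing CHO cells; compound dosed at 15 concentrations, three independent runs; signal sampled every 1 sec.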
# [19] = target: 5-hydroxytryptamine receptor 2A (Homo sapiens) (UniProt P28223); assay: 5-hydroxytryptamine receptor 2A (HTR2A) small molecule agonists, cell-based qHTS assay (AID 1963587); also: nearly all actives have a fitted effect of over 30% in size
# Outline: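 CHO cells stably expressing human HTR2A, plated 18 h, loaded with calcium dye 1 h at 37 C. Agonist mode: compounds added and intracellular calcium fluorescence recorded kinetically for 2 min at 1 sec intervals.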
# [20] = target: Gonadotropin-releasing hormone receptor (Homo sapiens) (UniProt P30968); assay: Human gonadotropin-releasing hormone receptor (GnRHR) small molecule agonists, calcium flux assay in GnRHR-HEK293 cells (AID 1920063); also: nearly all actives have a fitted effect of over 35% in size
# Outline: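 Compounds dissolved in DMSO are pin-transferred onto dye-loaded GnRHR-HEK293 cells, which were seeded 18 h before at 37 C/5% CO2. Calcium signal is read as fluorescence intensity at 1 s intervals for 3 min.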
# Sequence of KiSS-1 receptor (Homo sapiens) (Q969F8 whole entry, looked up): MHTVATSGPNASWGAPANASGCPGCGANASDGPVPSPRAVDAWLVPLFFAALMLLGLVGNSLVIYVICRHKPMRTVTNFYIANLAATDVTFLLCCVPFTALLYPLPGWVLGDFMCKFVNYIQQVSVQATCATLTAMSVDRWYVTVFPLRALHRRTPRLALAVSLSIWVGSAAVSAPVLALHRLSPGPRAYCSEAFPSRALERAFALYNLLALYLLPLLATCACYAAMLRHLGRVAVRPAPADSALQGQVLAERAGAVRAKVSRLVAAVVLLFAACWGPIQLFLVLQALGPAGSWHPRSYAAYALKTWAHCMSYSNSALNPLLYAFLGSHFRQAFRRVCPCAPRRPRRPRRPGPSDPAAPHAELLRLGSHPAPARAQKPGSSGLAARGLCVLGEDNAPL
# Sequence of 5-hydroxytryptamine receptor 2A (Homo sapiens) (P28223 whole entry, looked up): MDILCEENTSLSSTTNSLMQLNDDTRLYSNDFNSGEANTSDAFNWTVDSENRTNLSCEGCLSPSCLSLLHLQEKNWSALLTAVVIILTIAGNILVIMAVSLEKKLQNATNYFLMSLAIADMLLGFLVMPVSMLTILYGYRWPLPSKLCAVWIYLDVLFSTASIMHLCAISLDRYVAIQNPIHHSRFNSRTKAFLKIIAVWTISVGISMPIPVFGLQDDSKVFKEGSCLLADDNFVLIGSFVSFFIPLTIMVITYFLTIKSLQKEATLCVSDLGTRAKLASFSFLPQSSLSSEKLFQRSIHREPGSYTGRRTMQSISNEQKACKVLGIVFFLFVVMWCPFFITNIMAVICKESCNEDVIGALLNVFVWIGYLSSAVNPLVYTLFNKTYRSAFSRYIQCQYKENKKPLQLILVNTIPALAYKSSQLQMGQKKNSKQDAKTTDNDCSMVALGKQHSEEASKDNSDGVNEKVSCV
# Sequence of Beta-2 adrenergic receptor (Homo sapiens) (P07550 whole entry, looked up): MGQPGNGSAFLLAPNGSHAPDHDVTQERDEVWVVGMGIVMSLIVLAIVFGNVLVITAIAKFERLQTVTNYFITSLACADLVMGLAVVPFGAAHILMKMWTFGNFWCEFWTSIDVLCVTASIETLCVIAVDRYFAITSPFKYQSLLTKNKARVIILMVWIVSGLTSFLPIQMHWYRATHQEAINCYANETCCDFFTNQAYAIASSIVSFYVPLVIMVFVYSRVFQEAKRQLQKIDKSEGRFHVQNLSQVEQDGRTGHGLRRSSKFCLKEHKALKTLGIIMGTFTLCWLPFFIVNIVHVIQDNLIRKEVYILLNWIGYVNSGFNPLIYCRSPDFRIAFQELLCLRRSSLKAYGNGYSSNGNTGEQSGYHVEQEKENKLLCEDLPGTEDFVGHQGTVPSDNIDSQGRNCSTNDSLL
# Sequence of D(2) dopamine receptor (Homo sapiens) (P14416 whole entry, looked up): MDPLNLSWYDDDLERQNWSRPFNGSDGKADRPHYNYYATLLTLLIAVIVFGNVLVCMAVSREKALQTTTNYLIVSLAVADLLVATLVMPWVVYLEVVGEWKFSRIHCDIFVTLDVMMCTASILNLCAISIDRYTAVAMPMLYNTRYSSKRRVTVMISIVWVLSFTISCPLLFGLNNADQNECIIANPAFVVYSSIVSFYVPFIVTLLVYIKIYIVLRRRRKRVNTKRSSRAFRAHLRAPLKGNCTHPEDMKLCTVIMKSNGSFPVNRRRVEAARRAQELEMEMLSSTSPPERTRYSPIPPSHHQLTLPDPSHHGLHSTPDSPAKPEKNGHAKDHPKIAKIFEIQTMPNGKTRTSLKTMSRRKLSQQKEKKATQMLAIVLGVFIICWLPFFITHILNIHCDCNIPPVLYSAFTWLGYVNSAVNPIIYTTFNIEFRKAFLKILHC
# Sequence of Muscarinic acetylcholine receptor M1 (Homo sapiens) (P11229 whole entry, looked up): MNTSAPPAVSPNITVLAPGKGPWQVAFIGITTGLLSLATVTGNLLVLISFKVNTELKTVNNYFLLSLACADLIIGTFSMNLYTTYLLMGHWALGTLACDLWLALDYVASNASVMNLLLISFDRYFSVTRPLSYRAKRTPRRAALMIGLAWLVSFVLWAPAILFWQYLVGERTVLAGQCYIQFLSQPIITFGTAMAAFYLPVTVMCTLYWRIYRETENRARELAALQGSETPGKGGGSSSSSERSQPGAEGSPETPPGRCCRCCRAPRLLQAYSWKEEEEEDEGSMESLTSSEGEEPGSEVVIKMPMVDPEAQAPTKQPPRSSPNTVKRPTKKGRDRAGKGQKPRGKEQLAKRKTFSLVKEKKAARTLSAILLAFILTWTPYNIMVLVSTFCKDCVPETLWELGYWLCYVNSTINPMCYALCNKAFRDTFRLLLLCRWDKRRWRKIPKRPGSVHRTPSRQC
# Sequence of Gonadotropin-releasing hormone receptor (Homo sapiens) (P30968 whole entry, looked up): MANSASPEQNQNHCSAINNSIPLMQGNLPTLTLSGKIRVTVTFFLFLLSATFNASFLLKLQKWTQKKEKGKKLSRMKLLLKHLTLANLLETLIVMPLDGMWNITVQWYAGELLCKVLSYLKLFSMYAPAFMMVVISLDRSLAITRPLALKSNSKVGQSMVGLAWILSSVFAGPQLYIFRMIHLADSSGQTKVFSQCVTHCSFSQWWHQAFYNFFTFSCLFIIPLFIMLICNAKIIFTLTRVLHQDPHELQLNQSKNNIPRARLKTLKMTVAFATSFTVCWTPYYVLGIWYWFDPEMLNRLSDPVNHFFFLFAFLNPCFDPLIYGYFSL
SMILES,Potency [1],Potency [2],Potency [3],Potency [4],Potency [5],Potency [6],Potency [7],Potency [8],Potency [9],Potency [10],Potency [11],Potency [12],Potency [13],Potency [14],Potency [15],Potency [16],Potency [17],Potency [18],Potency [19],Potency [20]
C[C@](N)(Cc1ccc(O)c(O)c1)C(=O)O,inactive,inactive,inactive,inactive,inactive,inactive,inactive,inactive,inactive,inactive,inactive,inactive,inactive,inactive,,,,,,
OC[C@@H](O)[C@H](O)[C@H](O)[C@@H](O)CO,inactive,inactive,inactive,,inactive,inactive,inactive,inactive,inactive,inactive,inactive,,inactive,inactive,inactive,,,,,
CC(=O)CC/C=C(\C)CCC=C(C)C,inactive,inactive,inactive,inactive,inactive,inactive,inactive,inactive,inactive,inactive,,inactive,inactive,inactive,inactive,inactive,inactive,inactive,,
O=C1O[C@H]([C@H](O)CO)C(O)=C1O,inactive,inactive,,inactive,inactive,inactive,inactive,inactive,inactive,inactive,,inactive,inactive,inactive,inactive,,,,,
Nc1nc2ncc(CNc3ccc(C(=O)N[C@@H](CCC(=O)O)C(=O)O)cc3)nc2c(=O)[nH]1,inactive,inactive,inactive,inactive,inactive,inactive,inactive,inactive,inactive,,inactive,inactive,inactive,inactive,,inactive,inactive,inactive,inactive,
COc1c(Cl)c(Cl)c(Cl)c(Cl)c1Cl,inactive,inactive,inactive,,,inactive,inactive,inactive,,inactive,inactive,inactive,inactive,inactive,inactive,inactive,inactive,,inactive,
CC(C)NCC(O)c1ccc(O)c(O)c1 (centres undefined),inactive,inactive,inactive,,,inactive,inactive,inactive,,,inactive,,inactive,303 nM (active) and 969 nM (active) and 596 nM (active),,,,,,
Oc1c(Cl)cc(Cl)cc1Sc1cc(Cl)cc(Cl)c1O,13.7 µM (active) and 31.1 µM (active) and 27.3 µM (active),inactive,inactive,inactive,inactive,,20.5 µM (active) and 46.5 µM (active) and inactive,36.4 µM (active) and inactive,inactive,,inactive,55.4 µM (active) and inactive,inactive,inactive,inactive,,,,,
Cc1ccc(N)c(S(=O)(=O)O)c1,inactive,inactive,inactive,inactive,inactive,inactive,inactive,inactive,inactive,inactive,inactive,inactive,inactive,inactive,,inactive,inactive,,inactive,inactive
